CHRM1 antagonist: human M1 muscarinic receptor antagonists, primary screen, CHO-K1 cells, Fluo-8 calcium fluorescence, 1536-well | CHO-K1 hM1, ACh EC80 antagonist | 360,000 compounds, 1.3% hits | inhibition, % at 3 µM | Muscarinic acetylcholine receptor M1 (Homo sapiens), P11229;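 active = percent inhibition above its own plate's cutoff, namely the mean of that plate's compound wells plus 3 SD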;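 note: peak over basal fluorescence ratio during 140 s after agonist addition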
Target sequence (P11229 whole entry, looked up): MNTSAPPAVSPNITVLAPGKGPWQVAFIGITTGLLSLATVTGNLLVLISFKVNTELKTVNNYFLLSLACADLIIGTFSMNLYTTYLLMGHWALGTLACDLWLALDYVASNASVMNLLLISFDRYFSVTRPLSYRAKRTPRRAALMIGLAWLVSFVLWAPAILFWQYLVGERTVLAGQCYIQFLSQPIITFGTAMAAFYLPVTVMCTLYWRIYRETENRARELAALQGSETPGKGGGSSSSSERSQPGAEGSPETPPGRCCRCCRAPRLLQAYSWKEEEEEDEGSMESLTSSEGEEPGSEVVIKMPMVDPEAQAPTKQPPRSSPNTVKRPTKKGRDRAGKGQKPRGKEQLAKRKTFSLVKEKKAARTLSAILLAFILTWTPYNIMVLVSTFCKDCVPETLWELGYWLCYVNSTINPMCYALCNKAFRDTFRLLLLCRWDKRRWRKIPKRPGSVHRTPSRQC
CHO-K1 Ca antag: counter-screen for M1 antagonists: effect in parental CHO-K1 cells; 360,000 compounds, 0.6% hits; AID 602250; inhibition, % at 3 µM; ATP-induced calcium, Fluo-8 fluorescence;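 active = inhibition above a per-plate cutoff, the plate's mean sample inhibition plus 3 SD, cut at about 24% in these data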
M1 PAM parental: nonselective calcium activators in parental CHO-K1 cells, primary screen, counter-screen for M1 PAM project, cell-based, Fluo-8 calcium fluorescence, full deck, 1536-well; AID 602247, 2012; activation, % at 3 µM; 360,000 compounds, 0.02% hits; ATP EC20; 0% at ATP EC20, 100% at ATP max;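 active = activation above the run cutoff, the mean activation of all test compounds plus 3 SD, cut at about 40% in these data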;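 note: peak over basal fluorescence ratio in a 140 s read after ATP addition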
CHRM1 PAM: human M1 muscarinic receptor positive allosteric modulators, primary screen, CHO-K1 cells, Fluo-8 calcium fluorescence, 1536-well. CHO-K1 hM1, ACh EC20; 0% = ACh EC20, 100% = maximal ACh. activation, % at 3 µM. 360,000 compounds, 0.088% hits. AID 588819, 2011; in the data active = activation above about 19%, passing the limit was not always enough
CHO-K1 Ca ag: counter-screen for M1 agonists: effect in parental CHO-K1 cells. activation, % at 3 µM. Fluo-8 calcium fluorescence; scaled to maximal ATP response, vehicle zero. 360,000 compounds, 0.48% hits; in the data active = activation above about 15%;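 note: untransfected CHO-K1 host cells lacking M1 receptor as counterscreen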
M1 ag: human M1 muscarinic receptor agonists, primary screen, Fluo-8 calcium fluorescence, CHO-K1 cells, HTS. activation, % at 3 µM. AID 588814, 2011. Muscarinic acetylcholine receptor M1 (Homo sapiens), P11229. CHO-K1 hM1, agonist mode; 0% DMSO, 100% acetylcholine EC100. 360,000 compounds, 0.33% hits;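 active = activation above the run's mean compound activation plus 3 SD, cut at about 16% in these data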;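 note: peak over basal fluorescence ratio within a 140 s kinetic read after compound addition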
A number is an active result; n = inactive. The list is not random: actives were taken first. Their share in the collection is about 2.4%.

SMILES	CHRM1 antagonist	CHO-K1 Ca antag	M1 PAM parental	CHRM1 PAM	CHO-K1 Ca ag	M1 ag
CN(C)Cc1ccccc1Sc1ccc(O)cc1O	n	n	n	n	n	18.3
CC(C)N1C(=O)S/C(=C/c2ccc(Sc3nc4ccccc4[nH]3)o2)C1=O	n	n	n	n	n	n
COc1ccc(OC)c(N(CC(=O)N2CCCC2)S(C)(=O)=O)c1	n	n	n	n	n	n
COc1cc(/C=C/C(=O)NC(C)C)ccc1OCc1ccccc1	n	n	n	n	n	n
Cc1cc(C)nc(NC(=NCCc2c[nH]c3ccccc23)NC(=O)Nc2ccc(Cl)c(Cl)c2)n1	n	n	n	n	n	n
CCOCCCNc1ncnc2c1[nH]c1ccccc12	n	n	n	n	n	n
CCCCCCCN1CCC(=O)N([C@H](CO)CC(C)C)CC1	n	n	n	n	n	n
COc1ccc(CCNCCC(c2ccccc2)c2ccccc2)cc1OC	n	n	n	n	n	n
CC(C)c1cc(N2CCC(=O)NC2=O)cc(C(=O)O)c1O	n	n	n	n	17.9	n
CCN1CCc2c(sc(NC(=O)Nc3ccc(Cl)c(Cl)c3)c2C(N)=O)C1	63	59	n	n	95	114
Cc1cc(C)n(S(=O)(=O)c2ccc(C(C)(C)C)cc2)n1	55	n	n	n	n	n
Cc1onc(-c2c(F)cccc2Cl)c1C(=O)N1CCc2ccccc2C1	n	n	n	n	n	n
COCCCNc1ccn2nc(-c3cccc(OCc4ccccc4)c3)cc2n1	26.8	n	n	n	n	n
O=C(COC(=O)C12CC3CC(CC(O)(C3)C1)C2)Nc1ccc(Cl)cc1F	n	n	n	n	n	n
Cc1cc(C)n(CCC(=O)N=Nc2c(O)[nH]c3ccc(Br)cc23)n1	n	n	n	n	n	n
O=[N+]([O-])/C(C(=C(Cl)Cl)N1CCN(Cc2ccccc2)CC1)=C1\NCCN1Cc1ccc(Cl)nc1	43	n	n	n	n	n
Cc1ccccc1N1C(=O)c2cccc3c(N(C)CCO)ccc(c23)C1=O	n	n	n	n	17	n
CC(C)CN(C(=O)c1cccc(S(=O)(=O)N2CCN(Cc3ccccc3)CC2)c1)C1CCS(=O)(=O)C1 (stereo not drawn)	n	n	n	25	n	n
CN(c1ccccc1C(=O)Nc1ccccc1C(=O)NCc1ccco1)S(C)(=O)=O	n	35	n	n	n	n
COc1ccccc1OCC(O)Cn1c(=N)n(CCN2CCCCC2)c2ccccc21 (stereo not drawn)	19	n	n	n	n	n
CCCC(=O)N1CCN(c2ccc(NC(=O)c3cccs3)cc2Cl)CC1	n	n	n	n	n	n
CC(=O)c1cccc(NC(=O)c2ccc(S(=O)(=O)N3CCCC3)cc2)c1	25.3	n	n	n	n	n
O=C(O)C(=Cc1cccc([N+](=O)[O-])c1)c1ccccc1	n	n	n	n	n	n
NNC(=O)c1sccc1OCc1ccc(F)cc1	n	n	n	n	n	n
CNc1ccc2c3c(cccc13)C(=O)N(C)C2=O	73	30	n	n	98	313
SMILES	CHRM1 antagonist	CHO-K1 Ca antag	M1 PAM parental	CHRM1 PAM	CHO-K1 Ca ag	M1 ag
CCOC(=O)c1cnc2c(CC)cccc2c1NCCN1CCOCC1	64	n	n	n	n	n
Cc1ccc(C2(C)NC(=O)N(CC(=O)Nc3ccc4c(c3)OCO4)C2=O)cc1 (stereo not drawn)	n	n	n	n	n	n
CN(C)CCOC1c2ccccc2CCc2ccc3ccccc3c21 (stereo not drawn)	53	n	n	n	n	n
COc1ccc(Br)cc1CNC(=O)CN1C(=O)C(c2ccccc2)Oc2cccnc21 (stereo not drawn)	n	n	n	n	n	n
COc1ccc(OCC(=O)N(C)CC2COc3ccccc3O2)cc1 (stereo not drawn)	n	n	n	n	n	n
O=C1Nc2ccccc2Oc2cc([N+](=O)[O-])cc(Oc3ccccc3)c21	n	n	n	n	n	n
O=C(Nc1ccc(S(=O)(=O)Nc2ncccn2)cc1)c1ccc(Br)o1	n	n	n	n	18	n
NCCOc1ccc(C23CC4CC(CC(C4)C2)C3)cc1	n	n	n	n	17	n
Cc1[nH][nH]c(=O)c1C(c1ccc(Cl)cc1)c1c(C)[nH][nH]c1=O	n	n	n	n	n	n
C=CCc1cccc2cc(C(=O)NCc3cccnc3)c(=O)oc12	36	n	n	n	n	n
COc1ccc(O)c(C(=O)c2coc(=N)c(C(=O)Nc3ccc(SC(F)F)cc3)c2)c1	n	n	n	n	16.8	n
CCCC1C(=O)Nc2ccccc2N1C(=O)c1ccc(C(C)(C)C)cc1 (stereo not drawn)	n	n	n	n	n	n
CC(C)CN1CCC(=O)N(CCSc2ccccc2)CC1	n	n	n	n	n	34.4
COc1ccccc1C(=O)NC(=O)COC(=O)c1cccc(NC(C)=O)c1	n	n	n	n	n	n
CCOC(=O)c1[nH]c2ccc(OC)cc2c1NC(=O)CN1CCC2(CC1)OCCO2	n	n	n	n	n	n
N#Cc1ccc(CN(Nc2ccccc2)c2ccccc2)cc1	n	29	n	n	n	n
Cc1ccc(C(=O)NCC(=O)N(C)CC(=O)Nc2ccccc2Br)s1	n	n	n	n	n	n
CC(C)Oc1ccccc1C1(c2ccccc2)NC(=O)NC1=O (stereo not drawn)	n	n	n	n	n	n
O=C1NC(Cc2ccc(O)cc2)c2nc3ccc(F)cc3c(=O)n2-c2cc3ccccc3cc21 (stereo not drawn)	23	n	n	n	n	n
CCc1nc2ccccc2c(C(=O)OCC(=O)Nc2cccc(S(=O)(=O)N3CCOCC3)c2)c1C	28	n	n	n	n	n
O=C1c2ccccc2-c2onc3ccc(N4CCCC4)c1c23	n	n	n	n	n	n
Cc1cc(Cl)ccc1NC(=S)NCCCO	n	n	n	n	n	n
O=C(Nc1cccc(S(=O)(=O)Nc2ccc(Cl)cc2)c1)c1ccc(Cl)nc1	29	28	n	n	n	n

Screens: PubChem BioAssay, The Scripps Research Institute Molecular Screening Center
